Screens deposited in PubChem by National Center for Advancing Translational Sciences (NCATS).
AmpC no deterg = qHTS Inhibitors of AmpC Beta-Lactamase (assay without detergent); P00811; AID 485341, 2010; 0.52% of 330,000 active; Potency, µM (series often up to 57.1 µM), without a hit: at the highest dose activity change, negative = inhibition, most hits filed as inhibitors; AmpC nitrocefin hydrolysis, absorbance 480 nm, 0.0001% Triton;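 further: potency means the concentration at half of the fitted maximal effect; plate controls were no compound for no effect and no enzyme for full effect; nearly all actives have a fitted effect of over 20% in size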
Target sequence (P00811 whole entry, looked up): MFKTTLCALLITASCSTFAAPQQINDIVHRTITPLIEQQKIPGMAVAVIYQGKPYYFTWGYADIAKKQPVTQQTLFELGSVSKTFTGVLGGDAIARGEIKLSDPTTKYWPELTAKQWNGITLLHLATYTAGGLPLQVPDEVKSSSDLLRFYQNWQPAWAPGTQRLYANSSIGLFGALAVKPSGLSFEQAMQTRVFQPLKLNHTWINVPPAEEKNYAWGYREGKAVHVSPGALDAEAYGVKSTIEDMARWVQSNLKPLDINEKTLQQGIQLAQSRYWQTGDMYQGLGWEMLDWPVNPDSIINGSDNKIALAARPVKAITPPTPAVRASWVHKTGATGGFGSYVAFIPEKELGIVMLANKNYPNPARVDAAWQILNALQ
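AmpC (5.3 nM in the dispensed reagent) in 20 mM phosphate pH 7.0 with 0.01% (detergent screen) or 0.0001% Triton X-100 was preincubated with compounds for 15 min at room temperature. Nitrocefin was then added from an 800 uM solution, and hydrolysis was followed at 480 nm.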
AmpC detergent = qHTS Inhibitors of AmpC Beta-Lactamase (assay with detergent). P00811. AmpC hydrolysis of nitrocefin, absorbance 480 nm, 0.01% Triton. Potency, µM (highest dose often 114 µM), for inactives: at the highest dose activity change, negative = inhibition, usual class: inhibitors. 0.041% of 370,000 active;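 further: potency means the concentration at half of the fitted maximal effect; 0% = no-compound wells and -100% = no-enzyme wells; nearly all actives have a fitted effect of over 25% in size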
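AmpC (5.3 nM in the dispensed reagent) in 20 mM phosphate pH 7.0 with 0.01% (detergent screen) or 0.0001% Triton X-100 was preincubated with compounds for 15 min at room temperature. Nitrocefin was then added from an 800 uM solution, and hydrolysis was followed at 480 nm.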
AMA1-RON2 inh = qHTS for Inhibitors of AMA1-RON; Towards Development of Antimalarial Drug Lead: Primary Screen; Plasmodium falciparum AMA1 (3D7) - RON2 peptide interaction; AlphaScreen AMA1-biotinylated RON2 peptide binding; Potency, µM (titrated, usually from 58.2 µM), for the others: at the top dose activity change, negative = inhibition, most hits filed as inhibitors; 0.2% of 360,000 active;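 further: potency means the concentration at half of the fitted maximal effect; 0% = vehicle wells and -100% = peptide control; nearly all actives have a fitted effect of over 45% in size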
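AMA1 (3D7) with his tag at 25 nM final met compounds first, then biotinylated RON2 peptide at 25 nM; detection used donor plus acceptor beads, 10 µg/mL apiece, read by AlphaScreen after 30 min at room temperature.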
Shiga inhibitor = A qHTS for Small Molecule Inhibitors of Shiga Toxin | Vero cells, Shiga toxin protein synthesis inhibition reporter | inhibition, % at 38.7 µM | 9.2% of 290,000 active | AID 2315, 2010; in the data active means inhibition mostly above about 28%, no sharp cut-off; inactive means mostly below about 43%; further: 0% is about no effect
CHX counter = Cycloheximide Counterscreen for Small Molecule Inhibitors of Shiga Toxin; 12% of 300,000 active; max response, %; cell reporter, cycloheximide protein synthesis inhibition counterscreen; AID 2314, 2010; in the data active means max response mostly above about 13%, no sharp cut-off; inactive means mostly below about 14%; further: read at 38.3 µM for the half of the compounds with a filed dose; 0% is about no effect
SARS PLpro yeast = qHTS of Yeast-based Assay for SARS-CoV PLP; S. cerevisiae expressing SARS-CoV PLpro, growth rescue; Potency, µM (series often up to 32.9 µM), without a hit: at the top dose activity, positive = growth rescue, usual class: activators; 0.19% of 330,000 active; calls by dose curve; further: potency means the concentration at half of the fitted maximal effect; 0% is about no effect; nearly all actives have a fitted effect of over 55% in size
Active calls of the source: *; u = inconclusive; x = no result shown; ! = not confirmed by another sample; [ ] = dose if it differs, or a comment. Many of the other results were omitted from the sample, so hits are more common in it than they were. Unless noted, the call rests on the fitted dose curve; in most records, active means well fitted curve in the direction sought with a large enough effect; inconclusive means small, poorly fitted or top-dose-only effect, or another doubt; inactive means no such curve, though single readings can be large; an effect the other way counts as inactive or inconclusive.

SMILES | AmpC no deterg | AmpC detergent | AMA1-RON2 inh | Shiga inhibitor | CHX counter | SARS PLpro yeast
O=C(Cc1ccccc1[N+](=O)[O-])NC1CC2CCC1C2 (stereo not given) | -11.2% | -11.5% | -1.5% | -6.5 | -2.0 | -8.7%
O=C(CN1C(=O)NC2(CCCC2)C1=O)N1CCCSC1=Nc1ccccc1 | 30.0% | -14.7% | -2.5% | x | x | 3.1%
O=C(O/N=C/c1ccc2c(c1)OCO2)c1ccccc1Cl | -8.0% | -10.1% | x | 131.9* | 54.8* | -12.2%
Cc1ccc(C(=O)NC2CCCCCC2)cc1N1CCCC1=O | -3.8% | -0.2% | 6.3% | 14.3 | 23.2* | 1.8%
O=C(NN=C(Cc1ccccc1)Cc1ccccc1)c1ccccc1O | -41.5% | 4.0% | 111.0% | 18.2 | 11.0 | -1.0%
C=CC[C@H](CC(=O)NCCO)C(=O)N[C@H](COC(=O)[C@H](CC=C)CC(=O)OC(C)(C)C)c1ccccc1 | 215.1% | x | -6.6% | x | x | -1.1%
CC(=O)c1ccc(N2C(=O)N(Cc3ccc(F)cc3)c3ccccc3S2(=O)=O)cc1 | x | 0.1% | x | x | x | x
N[C@@H](Cc1ccc(O)c(I)c1)C(=O)O | -32.5% | -6.2% | x | -11.2 | -2.4 | 4.2%
Cn1cc(C(=O)c2ccc(F)cc2)cc1-c1nc2ccccc2n1C | -4.0% | -14.5% | -17.4% | -9.2 | -0.7 | -8.4%
CCC(=O)Nc1nnc(-c2cccs2)s1 | -18.8% | 0.4% | -1.6% | 8.6 | 14.0 | 0.6%
O=C(c1ccc([N+](=O)[O-])cc1)n1nc(-c2ccccc2)nc1NCc1ccc(F)cc1 | -23.5% | u | -3.7%[11.6 µM] | 36.6* | 16.9* | 10.7%
CNC(=S)N1C2CCCC1CC(NC(=O)c1ccc(C)cc1)C2 (stereo not given) | x | x | 7.5% | x | x | x
C=CCN(c1ccccc1OC)S(=O)(=O)c1cccc(C(=O)NC2=NCCS2)c1 | -15.6% | x | 68.1% | x | x | -91.5%
Cc1cc(NC(c2cccnc2)c2ccc3cccnc3c2O)no1 (stereo not given) | -21.9% | -9.3% | 20µM* | -10.3 | -3.6 | 7.08µM*
COc1ccc(CCNC(=O)CCC(=O)N2CCN(S(=O)(=O)c3ccccc3)CC2)cc1OC | 7.6% | -4.5% | -5.0% | 4.1 | -0.8 | 0.9%
CCN(CC)S(=O)(=O)c1cccc(NC(=O)COC(=O)c2n[nH]c(=O)c3ccccc23)c1 | 28.2µM* | -12.4% | 11.1% | -4.9 | -1.1 | 0.3%
Nc1nc(SCC(=O)NCCO)nc2sc3c(c12)CCCC3 | -14.5% | 2.9% | 6.8% | -2.5 | 8.5 | 1.4%
COc1cccc(N=CC2=C(O)CCCC2=O)c1 | -3.7% | 5.1% | 12.3% | 30.7 | 30.5* | -0.9%
CC(=O)Nc1cccc(OCCCNC(=O)c2ccc(C(C)(C)C)cc2)c1 | 13.3% | 1.5% | -7.5% | 44.6* | 25.3* | -0.1%
Oc1cccc(C=Nc2cccc3ccccc23)c1O | -53.1% | -10.3% | u | 5.2 | 2.3 | -6.3%
CC(C)CCOc1ccccc1C(N)=O | -1.5% | -9.8% | -1.0% | -5.6 | 3.7 | 0.1%
O=C(CCN1C(=O)C2C3C=CC(C3)C2C1=O)NCCc1ccccc1 (stereo not given) | -21.4% | -0.2% | 1.6% | 19.1 | 9.7* | -7.4%
COc1ccc(C2CC(O)(c3ccccc3)Oc3cc(OC)cc(OC)c32)cc1 (stereo not given) | -18.7% | 15.3% | -19.0% | 25.5 | 21.9*! | -10.5%
Cc1nc(N)sc1C(=O)N/N=C/c1ccc([N+](=O)[O-])cc1 | -2.7% | 0.2% | -8.9% | 0.4 | -2.1 | -0.4%
CC(=O)Nc1cccc(C(=O)NCCc2ccco2)c1 | -8.5% | -14.3% | 1.0% | 77.6* | 26.2* | 0.8%
COc1ccccc1N1CCN(/N=C/C=C\c2ccccc2[N+](=O)[O-])CC1 | 35.3% | -4.0% | 20µM* | 45.2* | 42.5* | -4.0%
Cc1nc2sc(-c3ccccc3)cc2c(=O)n1-n1cccc1 | -9.4% | -1.8% | 1.4% | 112.9* | 42.4* | -6.3%
CCOC(=O)C1CCN(C(c2cccnc2)c2c(NC(=O)c3ccco3)sc(C)c2C)CC1 (stereo not given) | 11.5% | 0.1% | -19.3% | 32.4 | 21.0* | 7.1%
